Experimental data taken from PubChem BioAssay AID488913 (National Center for Advancing Translational Sciences (NCATS), 2010).
Records with an inconclusive call do not appear. Calls of active or inactive are those of the source. Calls follow the shape of the dose curve; as a rule, active = well fitted inhibition curve with a large enough effect; inconclusive = small, poorly fitted or top-dose-only effect, or effect the other way; inactive = no such curve, though single readings can be large or run the other way.

Test: Confirmation Concentration-Response Assay for lipid storage modulators: for probe SAR
Excerpt: NIH Molecular Libraries Probe Production Centers Network [MLPCN] NIH Chemical Genomics Center [NCGC] MLPCN Grant: 1 R03 MH085686-01 Assay Submitter (PI): Beller, Mathias; Max-Planck-Institut fur Biophysikalische Chemie NCGC Assay Overview: Storing lipids as a reservoir for energy or the anabolism of elementary metabolites is a common feature of probably all cells and is conserved from bacteria to humans. The universal cellular lipid storage organelle is the so-called lipid storage droplet (LD). Although ubiquitous, LDs share a simple structure composed of a hydrophobic core that harbors the storage lipids, which is shielded by a droplet-specific phospholipid monolayer to which proteins are attached. The current model of LD biogenesis involves an incorporation of the lipid core into the membrane leaflets of the endoplasmic reticulum (ER) followed by a subsequent budding-like maturation of a LD, which ultimately pinches off. Once released, LD volume can increase by localized lipogenesis or fusion of existing droplets. Storage lipids are re-mobilized enzymatically by lipase activity. Lipase regulation in the adipocyte is heavily studied and involves multiple components including catecholamine signaling, the LD-associated proteins Perilipin and comparative gene identification-58 (CGI-58) and at least two lipases named hormone sensitive lipase (HSL) and adipocyte triglyceride lipase (ATGL). LD regulation outside of the adipocyte is poorly understood and only few components are known. However, there is an urgent need to learn more about ectopic fat depots as mislocalized storage of lipids, for example in the liver or muscle, is an eminent health problem associated with insulin resistance or the metabolic syndrome. We developed a laser-scanning cytometer assay to enable 1,536-well screening and combined the results of the small molecules screen with an RNAi database based on lipid storage.
We dispensed 4 uL of cells at 1.25 x 10^6 cells/mL into LoBase Aurora COC 1,536-well plates (black walled, clear bottom) with a bottle-valve solenoid-based dispenser (Aurora) to obtain 5,000 cells/well. Triacsin C (Sigma-Aldrich T-4540), an inhibitor of long-chain fatty acyl CoA synthetase that blocks synthesis of triglycerides, was used as a positive control for lipid under-storage. […] Fluorescence was detected by excitation of the fluorophores with a 488-nm laser on an Acumen Explorer (TTP Lab Tech). […] Cells were detected using channel 3 (575- 640 nm) with 5-um width and 100-um depth filters. The ratio of the total intensity in PMT channel 1 over total intensity of channel 3 was also calculated. […]

SMILES	Potency
CCC/C=C/C/C=C/C=C/C=N/NN=O	0.791 µM (active)
CCOC(=O)C1CCN(C(=O)C2(NC(=O)Nc3ccccc3Cl)CCCC2)CC1	0.787 µM (active)
CCOc1ccc(CCNC(=O)c2ccccc2)cc1OCC	inactive
CCOc1ccc(CCNC(=O)c2cc3sccc3n2Cc2ccc(F)cc2F)cc1OCC	0.056 µM (active)
